# Laboratory results from the supplement of paper PMC10338343.
# ± gives the standard deviation.
# System: MILI (PIWIL2) piRISC loaded with piRNA #1 (26 nt)
# Experiment: pre-steady-state target cleavage rate (min^-1); guide: piRNA #1 5'p-UGAGGUAGUAGGUUGUAUAGUAUCCA; MIWI and MILI are mouse PIWI proteins and EfPiwi is from a freshwater sponge; tags in brackets are library labels; higher = faster piRNA-guided slicing of the target
# Conditions: auxiliary factor: 500 nM mouse GTSF1
# Outline: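 Active affinity-purified piRISC (1 nM) loaded with one synthetic guide was mixed with a transcribed, DNA-blocked target RNA library (0.1 nM), with or without 500 nM GTSF1 partner protein, in HEPES–potassium acetate buffer at 33 °C for 0–8 or 0–960 min. Uncleaved targets were sequenced, normalised to depth and to weakly complementary targets, and pooled across three trials, with k3 capped at 0.0001 min^-1. The pre-steady-state cleavage rate was determined with a burst-and-steady-state fit.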
row,Sequence,pre-steady-state target cleavage rate
1,GGAGUGCAUACUAUACUACCUACUACCUCA,0.161 ± 0.0089
2,GGAGACCUUACUAUACAACCUAGUACCACA,0.00907 ± 0.0036
3,GGAGAGGAUACUUAUACAACCUACUACCUCA,0.127 ± 0.012
4,GGAGUGGAUACUAUACAACCUACCACCUCA,0.0748 ± 0.01
5,GGAGACGAUACAUAUACAACCUACUACCUCA,0.111 ± 0.013
6,GGAGUGGAUACUAUACAUCCUUCUACCUCA,0.0293 ± 0.0033
7,GGAGACGAUACUAUACAACCUACUACCUCC [g2:g24:cont:t1C],0.182 ± 0.014
8,GGAGACCAUACUAUACAUCCAACUACCUCA,0.00924 ± 0.0032
9,GGAGAGGAUACUAUACAACGUACUACCUCA,0.0143 ± 0.003
10,GGAGACCUAUCUAUAACAACCUACUACCUCA,0.0615 ± 0.012
11,GGAGACGAUACUAUACAACCAACUACGUCA,0.00504 ± 0.0028
12,GGAGAGGAUACUAUACAACCUACUACCUCCA,0.152 ± 0.011
13,GGAGUGGAUACUAUACAACGUACUACCUGA,0.0131 ± 0.0034
14,GGAGAGGAUCUAUACAACCUACUACCUCA,0.171 ± 0.013
15,GGAGUGGAUACUAUACAACCUACACCUCA,0.00292 ± 0.0021
16,GGAGACCUAACUAUACAACGUACUACGUCA,0.00454 ± 0.0043
17,GGAGAGGAUACUAUACAACCUACUCACCUCA,0.138 ± 0.016
18,GGAGUCGAUACUAUACAACCUUCUACCUCA,0.00775 ± 0.0022
19,GGAGAGGAUACUUUACAACCAACUACCUCA,0.00433 ± 0.0019
20,GGAGACCAUACAAAACAACCUACUACCUCA,0.0496 ± 0.014

row,Sequence,pre-steady-state target cleavage rate
1,GGAGACGAUUCUAUACAACCUACUACCUCA,0.209 ± 0.013
2,GGAGAGGAUACUAUACAACCUGCUACCUCA,0.066 ± 0.0089
3,GGAGUGGAUACUAUACAACCUACUGACCUCA,0.0789 ± 0.011
4,GGAGACCAUGCUAUACAACCUACUACCUCA,0.145 ± 0.023
5,GGAGUGGAUACUAUACAACCGUACUACCUCA,0.00369 ± 0.0022
6,GGAGACGAUAUUAUACAACCUACUACCUCA,0.214 ± 0.013
7,GGAGAGGAUAUUAUACAACCUACUACCUCA,0.157 ± 0.0082
8,GGAGACGUUACUAUACAACCUACUACCACA,0.191 ± 0.016
9,GGAGAGGAUACAAUACAACCUACUAGCUCA,0.068 ± 0.011
10,GGAGACCUUACUAUACAACCUACUACGUGA,0.137 ± 0.024
11,GGAGACCAUACGAUACAACCUACUACCUCA,0.255 ± 0.028
12,GGAGACCAUACAAUACAACCUACUACCUCA,0.189 ± 0.023
13,GGAGAGGAUACUGAUACAACCUACUACCUCA,0.17 ± 0.014
14,GGAGUGGAUACUAUACUACCUUCUACCUCA,0.0207 ± 0.0034
15,GGAGAGGUUACUAUACAACCUACUACCUGA,0.0157 ± 0.0052
16,GGAGACCAUACUAUACAACCUACUACGUGA,0.115 ± 0.024
17,GGAGUCGAUACUAUACAACCUAGUACCUCA,0.0166 ± 0.0031
18,GGAGACGAAACUAUACAACCUACUACCUCA,0.172 ± 0.022
19,GGAGACCUAACUAUACAACCUACCACCUCA,0.0488 ± 0.014
20,GGAGUGGAUACAAUACAACCUACUACCACA,0.111 ± 0.0093
